Laboratory results published in paper PMC4336329 (PLoS ONE, 2015).
Among all 310,000 compounds or so, about 14,000 (4.5%) showed an effect of 50% or more. Effects have a minus sign here. Only a selection was taken, and strong results are over-represented in it overall.

molecular target: human ether-à-go-go-related gene (hERG) potassium channel (human, UniProt Q12809); experiment: primary screen, population patch clamp on CHO cells stably expressing hERG; higher = less effect of the substance
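Note: peak tail current of the secondary pulse compared with the same well before compound.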

human ether-à-go-go-related gene (hERG) potassium channel, sequence (Q12809 whole entry, looked up): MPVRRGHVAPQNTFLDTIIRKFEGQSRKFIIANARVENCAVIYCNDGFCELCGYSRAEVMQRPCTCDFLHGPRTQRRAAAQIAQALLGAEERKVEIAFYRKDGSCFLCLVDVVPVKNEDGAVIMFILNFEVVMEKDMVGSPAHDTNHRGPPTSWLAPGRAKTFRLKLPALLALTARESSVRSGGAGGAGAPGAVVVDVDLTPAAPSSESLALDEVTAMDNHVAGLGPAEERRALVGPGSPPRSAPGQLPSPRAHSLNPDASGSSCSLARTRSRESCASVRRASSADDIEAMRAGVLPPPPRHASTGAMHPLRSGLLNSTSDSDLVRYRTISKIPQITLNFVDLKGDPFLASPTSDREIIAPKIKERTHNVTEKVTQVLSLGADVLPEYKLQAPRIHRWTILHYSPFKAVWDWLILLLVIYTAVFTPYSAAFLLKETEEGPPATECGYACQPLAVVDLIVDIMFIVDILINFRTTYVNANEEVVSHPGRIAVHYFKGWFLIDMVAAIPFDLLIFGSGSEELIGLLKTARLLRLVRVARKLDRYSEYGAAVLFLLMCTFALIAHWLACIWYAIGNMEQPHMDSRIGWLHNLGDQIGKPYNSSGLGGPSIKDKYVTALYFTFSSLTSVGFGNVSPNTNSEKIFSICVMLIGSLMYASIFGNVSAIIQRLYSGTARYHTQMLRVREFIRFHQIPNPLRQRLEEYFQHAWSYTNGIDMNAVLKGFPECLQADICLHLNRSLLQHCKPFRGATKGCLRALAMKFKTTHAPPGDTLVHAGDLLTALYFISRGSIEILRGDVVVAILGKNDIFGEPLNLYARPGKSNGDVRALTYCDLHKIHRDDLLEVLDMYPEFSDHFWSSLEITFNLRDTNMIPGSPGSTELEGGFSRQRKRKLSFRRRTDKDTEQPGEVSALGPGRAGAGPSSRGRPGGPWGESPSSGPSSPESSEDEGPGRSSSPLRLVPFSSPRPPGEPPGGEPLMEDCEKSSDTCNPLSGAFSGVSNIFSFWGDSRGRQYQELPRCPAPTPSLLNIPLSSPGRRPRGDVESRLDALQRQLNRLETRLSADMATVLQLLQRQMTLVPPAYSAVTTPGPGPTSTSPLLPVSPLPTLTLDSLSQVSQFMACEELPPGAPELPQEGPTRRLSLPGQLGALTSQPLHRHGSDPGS

SMILES | hERG current change (%, negative = inhibition) at 10uM [%]
COc1ccccc1Nc1nc(N)nc(CN(C)C2CCCCC2)n1 | -35.8
CCn1c(COc2cccc(OC)c2)nnc1SCC(=O)Nc1cccc(OC)c1 | -41.1
COc1cc(OC)c(OC)cc1CN1CCCC(C(=O)c2ccccc2SC)C1 (stereo not shown) | -58.5
CCOc1ccc(C(=O)C[n+]2ccc(C(=O)NCc3ccccc3)cc2)cc1.[Br-] | -36
Cc1ccc(C(=O)C2=C(O)C(=O)N(CCCN3CCOCC3)C23C(=O)N(C)c2ccccc23)o1 (stereo not shown) | 27.9
Nc1ncncc1-c1ccc2ccccc2c1 | -7.48
Cc1ccc(-n2nc3c(=O)n(CCCC(=O)N4CCC(C)CC4)nc(C)c3c2C)cc1 | -30.1
O=C(CCNS(=O)(=O)c1cccc2nsnc12)NCCc1ccccc1 | -4.18
COc1ccc(-c2cc(C3CCN(C(=O)OC(C)(C)C)CC3)[nH]n2)cc1 | -26.4
O=C(c1ccc(Cl)cc1)C1CCN(C(=O)c2ccc(F)cc2)CC1 | -34.7
CN1CCN(C(=O)c2cnn(-c3ccccc3)c2NC(=O)c2cccs2)CC1 | -29.2
Cc1ccc(S(=O)(=O)N2CCCCC2)cc1NC(=O)COC(=O)C1CC2C=CC1C2 (stereo not shown) | -62
CCN(CC(=O)NCc1ccc(Cl)cc1)C(=O)c1ccc(S(=O)(=O)N(C)C)cc1 | -33.2
O=C(C1=C[C@H](c2ccc3c(c2)OCO3)C[C@H](OCc2ccc(CO)cc2)O1)N1CCN(Cc2ccc3c(c2)OCO3)CC1 | -17.2
CCN(CC(=O)NCc1ccc(F)cc1)C(=O)/C=C/c1cccs1 | -40.9
Cc1ccc(CN2CCN(Cc3cccc4c3OCO4)CC2CCO)cc1 (stereo not shown) | -51.2
COc1cccc(C(c2nnnn2Cc2ccccc2)N2CCN(C3CCCC3)CC2)c1OC.Cl (stereo not shown) | -32
Cc1ccccc1C(=O)Nc1c(C(=O)N(CCN(C)C)Cc2ccco2)oc2ccccc12 | -79.7
CCc1nnc(NC(=O)CCN2C(=O)c3ccccc3S2(=O)=O)s1 | 17.3
COC(=O)c1ccc(NC(=O)Cn2cnc3c(nnn3-c3cccc(OC)c3)c2=O)cc1 | 3.08
O=C(NCc1ccncc1)c1ccc(Cl)c(S(=O)(=O)N2CCCCC2)c1 | -22.4
Cc1ccc(-n2ncc3c2CC(C)(C)CC3NC(=O)CCN2CCCCC2=O)cc1 (stereo not shown) | 3.16

SMILES | hERG current change (%, negative = inhibition) at 10uM [%]
COc1ccc(C(=O)NCc2nnc(SCC(=O)N3CCCCC3)o2)cc1 | 29.8
C/C(=C1/SC(=S)N(CCC(=O)O)C1=O)c1ccc(O)cc1 | 9.74
CCOC(=O)Cc1cc(=O)n2[nH]c(-c3ccccc3)c(-c3ccccc3)c2n1 | -18
CCN1CCN(CCCN(Cc2ccco2)C(=S)Nc2ccc(Cl)c(C)c2)CC1 | -74.8
O=C(NC1CCCC1)C(NS(=O)(=O)c1cccc2nsnc12)c1ccccc1 (stereo not shown) | -10.5
O=C(Cn1c(CN2CCCCC2)nc2ccccc2c1=O)NCc1ccco1 | -15.4
O=C(CSc1nc2c(cnn2-c2ccccc2)c(=O)[nH]1)N1N=C(c2cccs2)CC1c1ccc(F)cc1 (stereo not shown) | 16
COCCNC(=S)N(CCc1c(C)[nH]c2ccc(F)cc12)Cc1cccnc1 | -21.5
Cc1nn2c(NCCOCCO)c3c(nc2c1-c1ccccc1)CCC3 | -50.2
O=C(NCCc1ccccc1)C1CCC(=O)N(CCCN2CCCC2=O)C1 (stereo not shown) | 5.82
CS(=O)(=O)Nc1cccc(-c2cnc3ccccc3n2)c1 | -70.4
CCN(CC(=O)NC(C)(C)C)C(=O)C(c1ccccc1)c1ccccc1 | 23.5
O=c1cc(-c2ccccc2)[nH]c2ccccc12 | -11.4
CCOc1cc(C(=O)OCC(=O)Nc2cc(C)on2)cc(OCC)c1OCC | 2.29
CC(Oc1cccnc1[N+](=O)[O-])C(=O)Nc1ccc(Cl)cn1 (stereo not shown) | -16.6
O=S(=O)(c1ccc2ccccc2c1)N1CCN(S(=O)(=O)N2CCOCC2)CC1 | -0.31
CCCCNC(=O)CN1C(=O)COc2ccc(S(=O)(=O)N3CCCCCC3)cc21 | -1.25
Cc1ccc(-c2c3c(=O)n(C)c(=O)n(C)c3cn2N2CCOCC2)cc1 | -40
CC(=O)c1ccc2noc(-c3cccc(F)c3)c2c1 | 2.79
CN(C)/C=C/C(=O)c1ccc2noc(-c3cccc(F)c3)c2c1 | -50.2
CCNC(=O)CSc1nc(-c2ccc(F)cc2)cs1 | 21.2
Cn1cc(-c2ccccc2C(N)=O)c(=O)c2ccccc21 | 5.37

SMILES | hERG current change (%, negative = inhibition) at 10uM [%]
Cc1oc2c(CN3CCCCC3C)c(O)ccc2c(=O)c1-c1ccccc1 (stereo not shown) | -27.6
C=CCC1(N(C(C)=O)c2ccccc2)CCCCC1 | 5.28
COc1ccc(C2=CSC3=NCCN23)cc1[N+](=O)[O-] | -26.1
CN(CC(=O)Nc1ccc(Cl)cc1)C(=O)COc1ncnc2ccccc12 | -8.52
CN(C)S(=O)(=O)c1ccc(C(=O)OCc2ccc([N+](=O)[O-])cc2)cc1 | 17.6
Cc1ccccc1CN1CCC(Oc2ccc(C(=O)N3CCCC3)cc2)CC1 | -13.7
C=CCn1c(SCC(=O)O)nnc1-c1cccs1 | 0.617
CCCCCCSc1ccc([C@H]2N[C@@](Cc3ccccc3)(C(=O)OC)[C@H]3C(=O)N(C)C(=O)[C@@H]23)cc1OC.O=C(O)C(F)(F)F | 5.93
Cc1ccc(S(=O)(=O)N(C)c2ccccc2C(=O)Nc2c(F)cccc2F)cc1 | 3.31
Cc1cccc(C)c1OCc1cc(C(=O)N(C)Cc2nc3ccccc3[nH]2)no1 | -70.6
Cc1cccn2c(=O)c(C=O)c(N3CCN(c4ccccc4)CC3)nc12 | -55.4
C=CCn1c(SCC(=O)NC(=O)NC2CCCC2)nnc1C1CCCCC1 | 3.7
Cn1c(=O)c2c(SCC(=O)NCc3ccco3)nc(-c3ccccc3Cl)nc2n(C)c1=O | -1.4
COc1cc2c(cc1OC)C(COc1ccccc1OC)N(C(C)=O)CC2 (stereo not shown) | 14.8
COc1ccc(CN2CCCC(CO)(Cc3ccc(F)cc3)C2)cc1C (stereo not shown) | -47.7
O=C(CCN1C(=O)c2ccccc2C1=O)OCN1C(=O)c2ccccc2C1=O | -11.5
CCOC(=O)C1=CN(CC2CCCO2)C=C(C(=O)OCC)C1c1ccccc1C(F)(F)F (stereo not shown) | -64.7
COC(=O)Nc1ccc(OC)c(OC)c1 | 4.01
O=C(COc1ccc2ccccc2c1)N1CCN(C(=O)c2ccc([N+](=O)[O-])cc2)CC1 | -76.5
O=[N+]([O-])c1ccc(Cl)cc1NCCCN1CCOCC1 | 0.725
CC(=O)C1=C(C)NC(SCC(N)=O)=C(C#N)C1C (stereo not shown) | 8.65
O=C(O)C(=O)O.c1ccc2c(OCCCCN3CCOCC3)cccc2c1 | 10.7

SMILES | hERG current change (%, negative = inhibition) at 10uM [%]
CCn1cc(C(=O)NCCN(CC(C)C)CC(C)C)c(=O)c2cc(S(=O)(=O)N3CCOCC3)ccc21 | -14.1
CCc1ccc2[nH]c(=O)c(CN(CCN(CC)CC)C(=O)Nc3ccccc3OC)cc2c1 | -76.5
O=C1c2ccccc2NC(c2ccc3c(c2)OCCO3)N1c1ccc2c(c1)OCCO2 (stereo not shown) | 10.9
COc1ccc(C)cc1S(=O)(=O)NC1CCCCC1C (stereo not shown) | 5.07
CCn1c(CNc2ccc(Cl)cc2)nnc1SCC(=O)OC1CCCCC1 | -37
COc1ccc(CN2C3CCCC2CC(NC(=O)c2cccc(F)c2)C3)cc1 (stereo not shown) | -82
Cc1ccc(C(=O)NCCN2CCOCC2)cc1 | 12
O=C(c1cccnc1)N1N=C(c2cccs2)CC1c1ccc(F)cc1 (stereo not shown) | -34.7
Cc1ccc(NC(=O)c2ccc(NC(=O)C3CCCCC3C(=O)O)cc2)cc1 (stereo not shown) | 14.4
CCC(C)(C)NC(=O)Cn1c(-c2ccc(C)cc2)noc1=O | 13.5
COCCN(CC1CCCN(C2Cc3ccccc3C2)C1)C(=O)CCC(F)(F)F (stereo not shown) | -55.4
Cc1ccc(C(=O)NCCc2nc3ccccc3[nH]2)cc1[N+](=O)[O-] | -31.8
Cc1ccc(NC(=O)c2ccc3nccnc3c2)c(C)c1 | -2.58
COc1cccc(C(=O)Nc2cccc(NC(C)=O)c2)c1 | -8.39
Cc1occc1-c1nnc(SCc2cc(=O)n3cc(Br)ccc3n2)n1C | -47.7
O=C(O)CSc1cc(C(F)(F)F)nc(-c2ccccn2)n1 | 5.55
CN(Cc1ccc(Cl)s1)C(=O)CNC(=O)CNC(=O)c1ccc(Cl)cc1Cl | -56.8
OC1COC(OCC2OC(OCc3ccccc3)C(O)C(O)C2O)C(O)C1O (stereo not shown) | -11.1
CN(C)c1ccc(C(CC(=O)O)NC(=O)c2ccc(Cl)cc2)cc1 (stereo not shown) | -9.38
CCOC(=O)c1c(CN(CC)CC)oc2cc(Br)c(O)cc12 | -79.8
O=C(NC1CCCCC1)C(c1ccc2ncccc2c1)N(Cc1ccc(F)cc1)C(=O)c1cccs1 (stereo not shown) | -22
O=C(NNc1ccc([N+](=O)[O-])cc1)C12CC3CC(CC(C3)C1)C2 | 19.5
